Bioassay records deposited in PubChem BioAssay by National Center for Advancing Translational Sciences (NCATS).
Sampled rows, rich in hits. Any-hit rate of the full collection: about 19%.
TDP1 inh: inhibitors of human tyrosyl-DNA phosphodiesterase TDP1; Q9NUW8; recombinant TDP1, AlphaScreen DNA substrate cleavage; Potency, µM (highest dose often 130 µM), inactives show at the top dose activity change, negative = inhibition, usual class: inhibitors; hit rate 0.28% among 350,000; AID 485290; further: nearly all actives have a fitted effect of over 40% in size
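Compounds were preincubated with Tdp1 (1 nM final) for 15 min at room temperature before substrate (15 nM final) started a 5 min reaction; beads (10 ug/ml final) were then added for 10 min before AlphaScreen detection.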
TDP1 cell CPT: growth inhibition of DT40 Tdp1-/-;hTDP1 cells with camptothecin (screen for TDP1 inhibitors) | chicken DT40 Tdp1-/-;hTDP1 cells + 20 nM CPT, ATP luminescence, 48 h | Potency, µM (doses to about 46.2 µM), without a hit: at the highest dose activity change, negative = growth inhibition, most hits filed as inhibitors | hit rate 12% among 420,000 | AID 686979; further: nearly all actives have a fitted effect of over 55% in size
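Chicken DT40 Tdp1-/- cells complemented with human TDP1, 400 cells/well, exposed to compounds plus 20 nM camptothecin for at least 48 h at 37 C; viability read as ATP content by CellTiter-Glo luminescence.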
VP16 counter: inhibits Gal4-VP16 luciferase reporter, ROR gamma counter-screen. hit rate 3.5% among 310,000. Drosophila S2 Gal4-VP16 UAS-luciferase, luminescence, 20 h. Potency, µM (doses to about 53.6 µM), for inactives: at the highest dose activity, negative = inhibition, usual class: inhibitors. AID 2546;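 further: Gal4-VP16 expression switched on by copper sulfate through the metallothionein promoter; nearly all actives have a fitted effect of over 50% in size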
RORg inh: blocks mouse ROR gamma transcriptional activity; P51450; Drosophila S2 Gal4-RORgamma UAS-luciferase reporter, 20 h; Potency, µM (highest dose often 53.6 µM), for the others: at the top dose activity change, negative = inhibition, hits mostly inhibitors; hit rate 5.4% among 310,000; further: nearly all actives have a fitted effect of over 60% in size
Target sequence (P51450 whole entry, looked up, the tested form may be a part): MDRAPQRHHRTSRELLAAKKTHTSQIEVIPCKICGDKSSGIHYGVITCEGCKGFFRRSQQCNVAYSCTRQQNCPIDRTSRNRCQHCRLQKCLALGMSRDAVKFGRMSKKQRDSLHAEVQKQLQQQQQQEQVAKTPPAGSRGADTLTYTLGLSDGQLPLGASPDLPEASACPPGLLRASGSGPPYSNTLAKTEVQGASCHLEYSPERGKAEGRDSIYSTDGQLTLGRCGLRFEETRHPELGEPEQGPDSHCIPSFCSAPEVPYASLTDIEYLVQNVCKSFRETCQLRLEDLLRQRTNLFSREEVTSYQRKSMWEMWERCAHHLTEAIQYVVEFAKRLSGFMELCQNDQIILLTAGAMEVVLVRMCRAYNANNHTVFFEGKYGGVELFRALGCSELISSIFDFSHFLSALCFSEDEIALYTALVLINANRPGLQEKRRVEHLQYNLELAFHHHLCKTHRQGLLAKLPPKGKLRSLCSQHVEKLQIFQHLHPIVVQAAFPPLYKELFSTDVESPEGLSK
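Using a luciferase readout, inhibitors were identified by reduced reporter activity in Drosophila cells coexpressing a copper-inducible Gal4–ROR gamma fusion and UAS-driven Photinus luciferase, incubated 20 hr after 700 uM copper sulfate.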
TDP1 cell noCPT: qHTS for Inhibitors of human tyrosyl-DNA phosphodiesterase 1 (TDP1): qHTS in cells in absence of CPT; DT40 Tdp1-/- hTDP1 cells, no CPT, ATP luminescence, 48 h; Potency, µM (titrated, usually from 46.2 µM), without a hit: at the top dose activity change, negative = growth inhibition, usual class: inhibitors; hit rate 15% among 420,000; AID 686978, 2013; further: nearly all actives have a fitted effect of over 55% in size
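Cells were dispensed at 400 per well, compounds added by pin tool, plates incubated ≥48 hr at 37 °C, then CellTiter-Glo added for 30 min at room temperature before luminescence reading. Line: DT40 Tdp1-/- complemented with hTDP1; camptothecin omitted.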
Starred values were filed as active, the others as inactive; ? = inconclusive; . = not tested or not shown; ! = repeats disagree; [ ] = another dose, or the depositor's remark. The call rests on the fitted dose curve; in most records, active means well fitted curve in the direction sought with a large enough effect; inconclusive means small, poorly fitted or top-dose-only effect, or another doubt; inactive means no such curve, though single readings can be large; an effect the other way counts as inactive or inconclusive. On the % scale 0 is the no-effect control and ±100 the full control effect; potency means the concentration at half of the fitted maximal effect.

SMILES	TDP1 inh	TDP1 cell CPT	VP16 counter	RORg inh	TDP1 cell noCPT
N#Cc1cc2ccncc2c2ccccc12	.	?	.	.	8.2µM*
CC1(C(=O)NS(=O)(=O)C2CC2)CCCN(C(=O)c2cc3ccccc3s2)C1 (stereo not given)	.	0.65µM*	.	.	0.82µM*
COc1ccc(-n2nnnc2SCC(=O)Nc2nnc(C)s2)cc1	2%	6.3µM*	4%	-24%	5.6µM*
O=C(C1CCCN(S(=O)(=O)c2ccccc2)C1)N1CCCc2ccccc21 (stereo not given)	-5%	?	3%	?	18µM*
O=C(/C=C/c1ccc(Cl)cc1)NC(=S)Nc1ccc(N2CCOCC2)c(Cl)c1	-3%	12µM*	5.6µM*	?	12µM*
COc1ccc(N2C(=O)C(C)(C)C2c2c(O)ccc3ccccc23)cc1 (stereo not given)	.	21µM*	0%	-2%	16µM*
COc1ccc(NC(=S)NC2CC3CCC2C3)c(OC)c1 (stereo not given)	.	-6%	11µM*	5µM*	-22%
COc1ccc(OC)c(NC(=O)CSc2nnc(-c3ccncc3)s2)c1	1%	-5%	-4%	0%	-8%
CC(=O)Nc1ccc(OC(=O)c2ccccc2O)cc1	8%[56.1 µM]	0.58µM*	22%	-1%	?
Cc1cccc(Cc2nnc(NC(=O)c3cccc(S(=O)(=O)N4CCOCC4)c3)s2)c1	1%	-3%	.	-15%[0.365 µM]	-20%
CCCCn1c(N)c(N(CCOC)C(=O)CSCc2cccc(C)c2)c(=O)[nH]c1=O	1%	-24%	.	.	-5%
O=C(COC(=O)C1CCC1)NCc1ccccc1Cl	6%	-26%	-6%	-5%	-11%
NC(N)=N/N=C(\N=Nc1ccccc1)c1cccc2cccnc12	.	23µM*	.	.	21µM*
CCCCCCc1cc2cc(-c3nnc(-c4ccccc4OC)o3)c(=O)oc2cc1O	-5%	?	?	22%	16µM*
COc1ccc(C(C(=O)NC2CCCCC2)N(Cc2cccs2)C(=O)Cc2c[nH]c3ccccc23)cc1 (stereo not given)	5%	4.6µM*	0%	34%	18µM*
O=C(NC1CCCCCCC1)c1ccc(Br)o1	.	-13%	17%	25%	4.6µM*
COc1ccc(-c2[nH]c(-c3ccc(F)cc3)nc2SCC(=O)NC2CCCC2)cc1	-1%	?	1%	?	?
CCc1ccccc1Nc1nn2c(=O)c3ccc(C(=O)NCCC4=CCCCC4)cc3nc2s1	3%	16µM*	.	.	15µM*
CCOc1ccc(Cc2onc3c2C(=O)CC(C)(C)C3)cc1OCC	-5%	?	2%	1%	?
CCOc1ccc(NC(=O)N2CCN(c3nc4ccccc4s3)CC2)cc1	-1%	-28%	2%	14%	?
COc1cccc2cc(-c3nnc(Nc4ccccc4C)s3)c(=O)oc12	3%	?	.	.	8.2µM*
CCOC(=O)c1cc(-c2ccc(C)cc2)n(CCC(=O)NCCN(C)C)c1C	-2%	?	-5%	-34%	-24%
Cc1nn(C)cc1C(C)Nc1nc2nonc2nc1N1CCCCC1 (stereo not given)	-5%	-8%	9%	-39%	-6%
O=S(=O)(NCCCSc1ccccc1)c1ccccc1F	.	?	7%	1%	-23%
O=C(CSc1nnc(CNC(=O)c2cccc(C(F)(F)F)c2)o1)NC1CCCCC1	2%[56.1 µM]	-2%	-19%	-7%	15%
SMILES	TDP1 inh	TDP1 cell CPT	VP16 counter	RORg inh	TDP1 cell noCPT
O=C(CCN1CCC2CCC(C2)C1)c1ccc(F)cc1 (stereo not given)	.	3.3µM*	.	.	2.9µM*
COC(=O)CC1c2ccccc2C=C(C)N1C(=O)OC (stereo not given)	5%	.	-6%	-5%	.
O=C(Nc1nc2ccc(F)cc2s1)c1nc(S(=O)(=O)Cc2ccccc2F)ncc1Cl	0%	3.3µM*	.	.	2.6µM*
COc1ccc2nc(C)cc(Sc3nc4ccccc4s3)c2c1	0%	9.2µM*	?	14µM*	9.2µM*
COc1ccc(OC)c(NC(=S)NCCSc2ccc(C)cc2)c1	9%	?	?	14µM*	16µM*
Cc1ccc(NC(=S)Nc2ccccn2)c(C)c1	4%	3.7µM*	6.3µM*	0.79µM*	5.2µM*
CCOC(=O)c1[nH]c(C)c(C(=O)OCC(=O)NCc2ccc(Cl)cc2)c1C	0%	-15%	.	.	-17%
CN(C(=O)COC(=O)c1cc(=O)[nH]c2ccccc12)c1c(N)n(Cc2ccccc2)c(=O)[nH]c1=O	.	-13%	.	.	-8%
COc1cc(Cl)ccc1OCc1cc(C(=O)N2C[C@H]3CC[C@H]2C3)no1	4%	?	?	2%	-25%
O=C(N/N=C/c1ccncc1)c1ccccc1[N+](=O)[O-]	5%	5%	2%	-18%	-10%
N#Cc1cccc(NC(=O)Cn2nc(Cc3ccncc3)c3ccccc3c2=O)c1	-1%	-10%	.	.	1%
COc1cccc(-n2nnc(S(=O)(=O)c3ccc(C)cc3)c2N)c1	2%	?	-7%	20%	23µM*
CN1C(=O)COc2ccc(C(=O)c3oc4ccccc4c3-c3cnc4c(c3)COc3ccccc3-4)cc21	-2%	.	1%	?	.
COc1ccc(NC(=S)N2CCN(CCN3C(=O)c4cccc5cccc(c45)C3=O)CC2)cc1	3%	-13%	-6%	2%	?
O=C1N[C@H](Cc2ccccc2)COC(=O)[C@H](Cc2ccc(F)cc2)C/C=C\C[C@H]1CC(=O)N(CCO)Cc1ccccc1	1%	?	.	.	?
CCCNC(=O)NCCc1c(C)[nH]c2ccccc12	6%	9%	-1%	0%	-7%
COc1ccc(N(CC(=O)N2CCN(Cc3ccccc3)CC2)S(C)(=O)=O)c(OC)c1	.	?	3%	-16%	13µM*
CCCCCOC(=O)Cn1c(=O)oc2ccccc21	0%	-2%	?	7%	-12%
CN(C)CCn1c(COc2ccccc2)nc2ccccc21	.	?	.	.	-12%
COc1cc(OC)cc(-n2nnnc2SCC(=O)N2CCCc3ccccc32)c1	2%	?	3%	20%	?
O=C(C(=Cc1ccc(F)cc1)C(=O)c1ccccc1)c1ccccc1	.	?	.	.	16µM*
Cc1ccn2c(CC(C)(C)C)c(-c3ccc(F)cc3)nc2c1	.	21µM*	.	.	21µM*
COc1ccc(-c2c(C#N)c(N)nc3c2c(=O)n(C)c(=O)n3C)cc1	2%	?	2%	13%	13µM*
CCOC(=O)c1[nH]cnc1C(=O)Nc1ccccn1	1%	-14%	0%	?	-6%
